# Experimental data taken from PubChem BioAssay (NCATS).
# Inconclusive results are not listed. Activity calls are given as the source filed them. Unless noted, calls come from the whole dose curve; as a rule, active = well fitted curve in the direction sought with a large enough effect; inconclusive = small, poorly fitted or top-dose-only effect, or another doubt; inactive = no such curve, though single readings can be large; an effect the other way counts as inactive or inconclusive.
# How the values were obtained:
# [1] = biological target: N-terminal Xaa-Pro-Lys N-methyltransferase 1 (Homo sapiens) (UniProt Q9BV86); test: Confirmatory qHTS for Inhibitors of N-terminal methyltransferase 1 (NTMT1): MTaseGlo Assay (AID 1645874); note: nearly all actives have a fitted effect of over 65% in size; note: potency is the fitted concentration of half-maximal effect;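 for activity change, negative = inhibition: luminescence from SAH made as NTMT1 methylates SPKRIA peptide using SAM; 0% = DMSO control and -100% = no-enzyme control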
# Sequence of N-terminal Xaa-Pro-Lys N-methyltransferase 1 (Homo sapiens) (Q9BV86 whole entry, looked up): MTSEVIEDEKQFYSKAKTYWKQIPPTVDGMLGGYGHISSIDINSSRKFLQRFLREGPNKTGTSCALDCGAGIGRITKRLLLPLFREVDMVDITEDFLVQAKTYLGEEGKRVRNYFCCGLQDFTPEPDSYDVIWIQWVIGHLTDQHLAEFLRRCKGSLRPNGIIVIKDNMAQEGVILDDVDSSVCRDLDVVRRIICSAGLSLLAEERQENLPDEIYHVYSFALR
# How it was run: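 Luminescent MTase-Glo read-out of SAH. 125 nM NTMT1, 100 uM SAM, 1 uM SPKRIA substrate, 30 min RT reaction after 15 min compound preincubation. Normalized to no-enzyme and DMSO controls; Hill fit.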
# [2] = Primary qHTS for inhibitors of nuclear receptor binding SET domain protein 2 (NSD2) in an isogenic RCH-ACV NSD2 p.E1099K mutant (9B) (AID 1645876); note: nearly all actives have a fitted effect of over 70% in size; note: potency is the fitted concentration of half-maximal effect
# [3] = Primary qHTS for inhibitors of nuclear receptor binding SET domain protein 2 (NSD2) in an RCH-ACV wild type WT cells (2C) (AID 1645877); note: nearly all actives have a fitted effect of over 70% in size; note: potency is the fitted concentration of half-maximal effect
# [4] = NCATS anti-infectives library activity on HEK293 viability as a counter-qHTS vs the C. elegans viability qHTS (AID 1745854);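 note: HEK293 cells exposed to compounds for 24 hr before the viability read; % is set by controls: 0 for no effect and ±100 for the full control effect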
# How it was run: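 Cytotoxicity in human HEK293 cells is measured by ATP-dependent CellTiter-Glo luminescence following a 24 hr incubation with titrated library compounds at 37C. Top final concentration is 41.7 uM.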
# [5] = biological target: Glutathione peroxidase 1 (Homo sapiens) (UniProt P07203); test: Primary qHTS Assay for Inhibitors of Recombinant Selenoprotein Glutathione Peroxidase 1 (GPX1) (AID 1845191); note: nearly all actives have a fitted effect of over 65% in size
# Sequence of Glutathione peroxidase 1 (Homo sapiens) (P07203 whole entry, looked up): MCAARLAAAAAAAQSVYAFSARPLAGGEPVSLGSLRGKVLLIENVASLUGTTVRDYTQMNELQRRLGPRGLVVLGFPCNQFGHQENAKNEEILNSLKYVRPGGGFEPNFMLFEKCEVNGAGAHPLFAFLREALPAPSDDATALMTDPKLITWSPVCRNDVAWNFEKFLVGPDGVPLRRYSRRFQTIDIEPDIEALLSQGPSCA
# How it was run: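 GR-coupled assay: compounds preincubated 30 min at room temperature with GPX1, then reaction started with CHP; final 10 nM GPX1, 1 mM GSH, 0.5 mM CHP, 0.5 mM NADPH, 100 nM GR, 0.01% BSA, pH 7.5 Tris buffer. NADPH fluorescence (340/450 nm) read at 0 and 15 min.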
# [6] = qHTS drug screen for cell cycle checkpoint inhibitors in PARPi-resistant BRCA-mutant ovarian cancer cell lines. (AID 1963452; calls by dose curve); settings: PEO1/OlaR viability, CellTiter-Glo luminescence, 96 h, stronger effect = lower value
# How it was run: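 PEO1, PEO4 and PEO1/OlaR ovarian cancer cells, 600 per well, exposed 96 h at 37C to a dilution series. Viability read by CellTiter-Glo luminescence, normalized to DMSO and empty wells; activity summarized as Z-AUC.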
# [7] = biological target: Catechol O-methyltransferase (Homo sapiens) (UniProt P21964); test: Confirmatory Screen for Target Class Profiling of Small Molecule Inhibitors of Methyltransferases (AID 1745852; calls by dose curve; note: potency is the fitted concentration of half-maximal effect; for activity change, negative = inhibition: % is set by controls: 0 for no effect and ±100 for the full control effect); settings: MTase-Glo luminescence, SAH detection, recombinant enzyme; measured here: COMT max response; stronger effect = lower value
# Sequence of Catechol O-methyltransferase (Homo sapiens) (P21964 whole entry, looked up): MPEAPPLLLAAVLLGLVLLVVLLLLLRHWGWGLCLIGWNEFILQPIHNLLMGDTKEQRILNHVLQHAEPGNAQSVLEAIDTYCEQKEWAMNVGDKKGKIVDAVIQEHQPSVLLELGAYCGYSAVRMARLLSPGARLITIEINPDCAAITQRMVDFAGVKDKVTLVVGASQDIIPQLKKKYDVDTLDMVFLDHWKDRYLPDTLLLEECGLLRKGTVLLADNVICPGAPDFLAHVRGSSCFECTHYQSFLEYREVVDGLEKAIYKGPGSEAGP
# [8] = biological target: Guanidinoacetate N-methyltransferase (Homo sapiens) (UniProt Q14353); test: as above; settings: MTase-Glo luminescence, SAH detection, recombinant enzyme; activity change, negative = inhibition: at 57.3 µM (top of the series) unless noted
# [9] = biological target: Nicotinamide N-methyltransferase (Homo sapiens) (UniProt P40261); test: as above; settings: MTase-Glo luminescence, SAH detection, recombinant enzyme; measured here: NNMT max response; stronger effect = lower value
# Sequence of Nicotinamide N-methyltransferase (Homo sapiens) (P40261 whole entry, looked up): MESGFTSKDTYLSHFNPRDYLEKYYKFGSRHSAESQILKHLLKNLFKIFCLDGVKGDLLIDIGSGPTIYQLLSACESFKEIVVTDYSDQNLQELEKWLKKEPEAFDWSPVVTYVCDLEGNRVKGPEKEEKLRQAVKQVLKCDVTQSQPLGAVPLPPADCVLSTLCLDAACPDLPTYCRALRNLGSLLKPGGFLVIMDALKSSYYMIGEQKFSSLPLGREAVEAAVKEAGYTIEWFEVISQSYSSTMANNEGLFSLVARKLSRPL
# [10] = biological target: Phenylethanolamine N-methyltransferase (Homo sapiens) (UniProt P11086); test: as above; settings: MTase-Glo luminescence, SAH detection, recombinant enzyme; measured here: PNMT max response; stronger effect = lower value
# Sequence of Phenylethanolamine N-methyltransferase (Homo sapiens) (P11086 whole entry, looked up): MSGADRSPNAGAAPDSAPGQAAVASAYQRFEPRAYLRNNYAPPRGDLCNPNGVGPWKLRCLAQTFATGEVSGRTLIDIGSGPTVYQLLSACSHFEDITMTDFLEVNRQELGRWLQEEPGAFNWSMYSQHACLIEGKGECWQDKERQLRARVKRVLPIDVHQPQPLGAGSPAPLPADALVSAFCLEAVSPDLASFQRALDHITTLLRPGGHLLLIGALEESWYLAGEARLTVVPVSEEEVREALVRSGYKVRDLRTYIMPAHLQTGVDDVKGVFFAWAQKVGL
# [11] = biological target: Phospholipid hydroperoxide glutathione peroxidase GPX4 (Homo sapiens) (UniProt P36969); test: Primary qHTS Assay for Inhibitors of Recombinant Selenoprotein Glutathione Peroxidase 4 (GPX4) (AID 1845192); note: nearly all actives have a fitted effect of over 65% in size; note: potency is the fitted concentration of half-maximal effect; for activity change, negative = inhibition: % is set by controls: 0 for no effect and ±100 for the full control effect
# Sequence of Phospholipid hydroperoxide glutathione peroxidase GPX4 (Homo sapiens) (P36969 whole entry, looked up): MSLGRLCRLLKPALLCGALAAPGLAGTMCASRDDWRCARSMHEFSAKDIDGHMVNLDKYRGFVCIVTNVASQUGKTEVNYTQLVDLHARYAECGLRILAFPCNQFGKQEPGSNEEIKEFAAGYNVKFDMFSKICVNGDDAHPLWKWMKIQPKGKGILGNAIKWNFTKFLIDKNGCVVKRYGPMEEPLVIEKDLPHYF
# How it was run: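 GR-coupled assay: recombinant GPX4 preincubated 30 min with compound at room temperature; final 200 nM GPX4, 1 mM GSH, 0.5 mM cumene hydroperoxide, 0.5 mM NADPH, 100 nM GR, 0.01% BSA, pH 7.5 Tris. NADPH fluorescence (340/450 nm) read at 0 and 15 min.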
# [12] = NCATS anti-infectives library activity on the primary C. elegans qHTS viability assay (AID 1745855; calls by dose curve)
# How it was run: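 Viability is taken from GFP fluorescence of PE254-GFP-FLuc C. elegans imaged by laser cytometry over 7 days. Ten L1 worms per well grow at 21 °C on TOP10 E. coli capsules with titrated compound; levamisole marks toxicity.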
# [13] = measured here: PEO1 parental Z-AUC
compound,measurement,setting,value
COc1cc2nc(Nc3ccc(C)c(C)c3)nc(N)c2cc1OC,Potency,[1],39.8 µM (active)
Cc1c(O)cccc1C(=O)NC(CSc1ccccc1)C(O)CN1CC2CCCCC2CC1C(=O)NC(C)(C)C (centres undefined),Potency,[2],23.5 µM (active)
same,Potency,[3],20.9 µM (active)
COC(=O)c1ccc(NC(=O)CSc2nc3ccc(OC)cc3[nH]2)cc1,Potency,[1],inactive
CCOc1ccc(/C=C/c2nc3ccccc3n2S(=O)(=O)c2cccc(Cl)c2)cc1,Potency,[1],12 µM (active)
COc1cc(-c2nc3ccc(Cl)cn3c2Nc2ccc3c(c2)OCO3)ccc1O,Potency,[1],5.15 µM (active)
O=C(Nc1noc2ccccc12)c1c(F)cccc1F,Potency,[1],inactive
CNc1sc(-c2cccc3ccccc23)nc1C#N,Potency,[1],inactive
O=C(NO)c1cnc(NC2(c3ccccc3)CC2)nc1,Potency,[2],7.42 µM (active)
same,Potency,[3],7.42 µM (active)
same,outcome,[4],inactive
same,Potency,[5],inactive
same,Z-AUC,[6],-0.236 (inactive)
same,Z-AUC,[6]; [13],0.229
same,Z-AUC,[6]; measured here: PEO4 Z-AUC,0.185
Oc1cccc(Nc2ccnc3[nH]c4ccccc4c23)c1,Potency,[2],4.11 µM (active)
same,Potency,[3],4.11 µM (active)
same,activity,[7],-17.6%
same,Potency,[8],48.2 µM (active)
same,activity,[9],-74.1%
same,activity,[10],-25.8%
same,Potency,[5],inactive
COc1cc2c(NC3CCN(C)CC3)nc(N3CCCN(C)CC3)nc2cc1OCCCN(C)C,Potency,[2],inactive
same,Potency,[3],inactive
same,activity,[7],3.04%
same,"activity change, negative = inhibition",[8],3.96%
same,activity,[9],-9.37%
same,activity,[10],-4.66%
same,Potency,[5],inactive
same,Potency,[11],18 µM (active)
COc1cc2c(NC3CCN(C(C)C)CC3)nc(N3CCCN(CC4CCCCC4)CC3)nc2cc1OCCCN1CCCCC1,Potency,[1],43.5 µM (active)
Nc1ccc(F)cc1NC(=O)c1ccc(CNC(=O)/C=C/c2cccnc2)cc1,Potency,[2],1.05 µM (active)
same,Potency,[3],1.18 µM (active)
same,outcome,[4],inactive
same,Potency,[12],inactive
same,Potency,[5],inactive
same,Potency,[11],inactive
same,Z-AUC,[6],-1.13 (inactive)
same,Z-AUC,[6]; [13],-0.9
same,Z-AUC,[6]; measured here: PEO4 Z-AUC,-0.779
C[C@]12CCCN1CC1=NNC(=O)c3cc(F)cc4[nH]c2c1c34,Potency,[2],10.5 µM (active)
same,Potency,[3],3.72 µM (active)
same,outcome,[4],inactive
same,Potency,[12],inactive
same,Potency,[5],inactive
same,Potency,[11],inactive
same,Z-AUC,[6],-0.827 (inactive)
same,Z-AUC,[6]; [13],-0.713
same,Z-AUC,[6]; measured here: PEO4 Z-AUC,0.783
COc1cc(N2CCN(C)CC2)ccc1Nc1ncc2c(n1)N(C)c1ccccc1C(=O)N2,Potency,[2],16.6 µM (active)
same,Potency,[3],16.6 µM (active)
same,Potency,[5],inactive
same,Potency,[11],inactive
same,Z-AUC,[6],-0.466 (inactive)
same,Z-AUC,[6]; [13],-0.178
same,Z-AUC,[6]; measured here: PEO4 Z-AUC,0.52
Cc1noc(C)c1-c1ccc(-c2cc(C(N)=O)c(NC(N)=O)s2)c(O[C@H]2CCNC2)c1,Potency,[2],16.6 µM (active)
same,Potency,[3],14.8 µM (active)
same,Potency,[5],inactive
